# Data as given in PubChem BioAssay (EPA / NIEHS).
# Results filed as inconclusive are left out. A structure can be active in one record and inactive in another. Activity calls are given as the source filed them. How the source made its calls: active means hit-call score of the fitted dose curve at least 0.9, where 1 is the maximum; inconclusive means response in the unintended direction; inactive means score below 0.9.
# Test: TOX21_p53_BLA_p5_viability: Viability Assessment in the Tox21 HCT-116 p53 Agonism Beta-lactamase Assay, Phase 5 (AID 2283600)
# Summary of the method: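 ATP luminescence (CellTiter-Glo, 30 min, RT) served as the viability read-out, with loss of signal indicating cytotoxicity. Compounds in DMSO were pinned at a 217-fold dilution onto 4000 cells/well and incubated 16 h, 37C.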
SMILES,outcome,AC50
NC(=O)CN1CC(O)CC1=O (configuration not stated),inactive,
CNC(=O)OCC[N+](C)(C)C,inactive,
COP(=S)(OC)Oc1ccc(S(N)(=O)=O)cc1,inactive,
CCCCCN(C)CCC(O)(P(=O)(O)O)P(=O)(O)O,inactive,
C[C@@H](Cc1ccccc1)N(C)C,inactive,
CN1C(=O)CC(=O)N(c2ccccc2)c2cc(Cl)ccc21,inactive,
C=CCC1([C@H](C)CCC)C(=O)NC(=O)NC1=O,inactive,
N#CCCC#N,inactive,
COc1ccccc1N1CCNCC1,inactive,
CCOP(=O)(O)OCC (tested in a mixture with another compound),inactive,85.2 µM (active)
CNNC,inactive,
O=C1CN(O)C(c2ccccc2)=c2cc(Cl)ccc2=N1,inactive,
ClCC(Cl)(Cl)Cl,inactive,
CNC(=O)Oc1ccccc1C1OCCO1,inactive,
FC(Cl)(Cl)Cl,inactive,
CC(C)=CCOc1c2occc2cc2ccc(=O)oc12,inactive,
